# Measurements taken from PubChem BioAssay (NCI).
# About 83,000 compounds went through this panel and 20% of them were active in at least one assay; those are over-represented in the sample as a whole.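 A percent growth of 40 corresponds to 60% growth inhibition; 0 means no net growth; -100 means all cells died. Active threshold: below 10.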 Active and inactive are the calls of the source.
# System: BT-549 breast
# Test: NCI-60 one-dose screen, 48 h (100 = growth as untreated, 0 = no growth, -100 = all killed)
# Conditions: 10 µM unless noted
row,SMILES,growth
1,O=C(/C=C/c1c(-c2ccc(Cl)cc2)nn(-c2ccccc2)c1C(F)(F)F)c1ccc(Cl)cc1,97.4% (inactive)
2,Cc1c(C)c([N+](=O)[O-])c(C)c([N+](=O)[O-])c1C,95.8% (inactive)
3,CC(c1ccccc1)C(C(=O)c1ccccc1)c1ccccc1 (stereo unspecified),101% (inactive)
4,COc1cc(NC(=O)CSc2nc3ccc(C)cc3c(=O)n2Cc2ccccc2)cc(OC)c1OC,53.3% (inactive)
5,CSc1nc2sc3cccc(Cl)c3n2c(=N)c1C#N,96.7% (inactive)
6,CCN(c1ccccc1)S(=O)(=O)c1cc([N+](=O)[O-])ccc1Cl,49.4% (inactive)
7,COC1=CC(=O)c2ccccc2C1=O,85% (inactive)
8,COC(=O)c1ccc2c(c1)[n+](=O)c(C(C)=O)c(C(F)(F)F)n2[O-],-19.6% (active)
9,COc1cc(/C=C/C(=O)c2nc3cc(F)ccc3nc2C)cc(OC)c1OC,112% (inactive)
10,Cc1nc2ccc(Cl)cn2c1-c1nnc(SCc2ccc([N+](=O)[O-])cc2)o1,12.9% (inactive)
11,COc1ccc(/C=C/C(=O)Nc2cc(/C=C\c3cc(OC)c(OC)c(OC)c3)cc(OC)c2OC)cc1OC,8.93% (active)
12,N#C/C(=C\c1cccc(C#N)c1)c1ccccc1,102% (inactive)
13,C[C@H]1[C@H]2[C@H]3CC[C@@H]4[C@@]5(C)CC[C@H](O)C(C)(C)[C@@H]5CC[C@@]4(C)[C@]3(C)CC[C@]23CO[C@]1(C)[C@@H](C(=O)/C=C\c1ccco1)C3,105% (inactive)
14,COc1cc2cc(Oc3cccc(NC(=O)Nc4cc(C(F)(F)F)cc(C(F)(F)F)c4)c3)c(C)nc2cc1OC,1.44% (active)
15,Cc1ncc(C(=O)Nc2ccc(CN3CCN(C)CC3)c(C(F)(F)F)c2)cc1C#Cc1cnc(N)cc1C#N,38% (inactive)
16,Cc1ccc(-n2nc3c(c(C#N)c2=O)CC(c2ccccc2[N+](=O)[O-])C([N+](=O)[O-])=C3O)cc1 (stereo unspecified),93.2% (inactive)
17,C#Cc1cccc(NC(=O)c2cccc(NC(=O)CCl)c2)c1,-43.5% [8.25 µM] (active)
18,N#CC1=C(N)Oc2c(ccc3ccccc23)C1c1ccccc1Cl (stereo unspecified),20.7% (inactive)
19,O=C(CSc1nc2ccccc2[nH]1)NCc1ccccc1,105% (inactive)

row,SMILES,growth
1,COc1ccc(-c2nc(S(=O)(=O)c3ccccc3)c(S(=O)CC(=O)N3CCC(C)CC3)o2)cc1 (stereo unspecified),33.5% (inactive)
2,COc1cc(C2C3=C(COC3=O)N(CCO)c3cc4c(cc32)OCO4)cc(OC)c1OC (stereo unspecified),10.6% (inactive)
3,N#Cc1c(-c2ccccc2)nc2c(c(-c3ccccc3)nn2-c2ccccc2)c1-c1ccc(O)cc1,59.7% (inactive)
4,CC(=O)[C@H]1CCC/C=C/[C@@H]2C[C@H](O)C[C@H]2[C@H](O)/C=C/C(=O)O1,9.71% (active)
5,O=C1/C=C/[C@@H](O)[C@@H]2C[C@@H](O)C[C@H]2/C=C/CCC[C@H](CCc2cccc3ccccc23)O1,13.5% (inactive)
6,CC(C)(C)[Si](C)(C)OC1[C@@H](O[Si](C)(C)C(C)(C)C)[C@@H](CNC(=O)NC(=O)CCl)O[C@H]1n1cnc2c(NC(=O)Nc3ccccc3)ncnc21 (stereo partly specified),-85.9% (active)
7,COc1cc(CC(=O)n2ncc3ccc(N)cc32)cc(OC)c1OC,91.3% (inactive)
8,Cc1cc2c(c(C)c1Cl)C(=O)/C(=C/c1ccc(O)c(O)c1)O2,104% (inactive)
9,O=C1C=CC(=O)N1c1cccc(Cl)c1,108% (inactive)
10,COC(=O)C(CC=O)C(=O)C(=O)Nc1cccc(C(F)(F)F)c1 (stereo unspecified),101% (inactive)
11,CN(CCN(C)c1ccc(C(=N)N)cc1)c1ccc(C(=N)N)cc1,86% (inactive)
12,O=C1/C=C/[C@@H](O)[C@@H]2C[C@@H](O)C[C@H]2/C=C/CCC[C@H](CCc2ccc3ncccc3c2)O1,7.66% (active)
13,C#Cc1cccc(NC(=O)Nc2cccc(NC(=O)CCl)c2)c1,-15.1% [8.25 µM] (active)
14,CCNc1nc2ccc(Nc3ccnc4cc(Cl)ccc34)cc2[nH]1,86.8% (inactive)
15,N#CC(C(=O)/C(=N/NC(=O)c1ccccc1O)C(C#N)c1ccccc1)c1ccccc1 (stereo unspecified),44.2% (inactive)
16,O=[N+]([O-])c1ccc(N=Nc2cc(S(=O)(=O)O)c3cccc(S(=O)(=O)O)c3c2O)cc1,105% (inactive)
17,C=CCn1c(-c2ccc(-c3nc4ccc(C)cc4[nH]3)cc2)n[nH]c1=S,100% (inactive)
18,O=C1Nc2ccccc2/C1=C\c1c(-c2ccccc2)nc2ccccn12,45.3% (inactive)
19,COc1cc(/C=C\c2cc(OC)c(OC)c(OC)c2)cc(N)c1OC,75.9% (inactive)

# System: MDA-MB-435 melanoma
# Test: as above
# Conditions: 10 µM unless noted
row,SMILES,growth
1,O=C(/C=C/c1c(-c2ccc(Cl)cc2)nn(-c2ccccc2)c1C(F)(F)F)c1ccc(Cl)cc1,97.9% (inactive)
2,Cc1c(C)c([N+](=O)[O-])c(C)c([N+](=O)[O-])c1C,115% (inactive)
3,CC(c1ccccc1)C(C(=O)c1ccccc1)c1ccccc1 (stereo unspecified),110% (inactive)
4,COc1cc(NC(=O)CSc2nc3ccc(C)cc3c(=O)n2Cc2ccccc2)cc(OC)c1OC,67.3% (inactive)
5,CSc1nc2sc3cccc(Cl)c3n2c(=N)c1C#N,104% (inactive)
6,CCN(c1ccccc1)S(=O)(=O)c1cc([N+](=O)[O-])ccc1Cl,62.3% (inactive)
7,COC1=CC(=O)c2ccccc2C1=O,-48.2% (active)
8,COC(=O)c1ccc2c(c1)[n+](=O)c(C(C)=O)c(C(F)(F)F)n2[O-],0.455% (active)
9,COc1cc(/C=C/C(=O)c2nc3cc(F)ccc3nc2C)cc(OC)c1OC,75% (inactive)
10,Cc1nc2ccc(Cl)cn2c1-c1nnc(SCc2ccc([N+](=O)[O-])cc2)o1,61.2% (inactive)
11,COc1ccc(/C=C/C(=O)Nc2cc(/C=C\c3cc(OC)c(OC)c(OC)c3)cc(OC)c2OC)cc1OC,-35% (active)
12,N#C/C(=C\c1cccc(C#N)c1)c1ccccc1,100% (inactive)
13,C[C@H]1[C@H]2[C@H]3CC[C@@H]4[C@@]5(C)CC[C@H](O)C(C)(C)[C@@H]5CC[C@@]4(C)[C@]3(C)CC[C@]23CO[C@]1(C)[C@@H](C(=O)/C=C\c1ccco1)C3,17.8% (inactive)
14,COc1cc2cc(Oc3cccc(NC(=O)Nc4cc(C(F)(F)F)cc(C(F)(F)F)c4)c3)c(C)nc2cc1OC,-2.55% (active)
15,Cc1ncc(C(=O)Nc2ccc(CN3CCN(C)CC3)c(C(F)(F)F)c2)cc1C#Cc1cnc(N)cc1C#N,-95.8% (active)
16,Cc1ccc(-n2nc3c(c(C#N)c2=O)CC(c2ccccc2[N+](=O)[O-])C([N+](=O)[O-])=C3O)cc1 (stereo unspecified),96.7% (inactive)
17,C#Cc1cccc(NC(=O)c2cccc(NC(=O)CCl)c2)c1,-13.2% [8.25 µM] (active)
18,N#CC1=C(N)Oc2c(ccc3ccccc23)C1c1ccccc1Cl (stereo unspecified),-41.2% (active)
19,O=C(CSc1nc2ccccc2[nH]1)NCc1ccccc1,95.8% (inactive)

row,SMILES,growth
1,COc1ccc(-c2nc(S(=O)(=O)c3ccccc3)c(S(=O)CC(=O)N3CCC(C)CC3)o2)cc1 (stereo unspecified),57.2% (inactive)
2,COc1cc(C2C3=C(COC3=O)N(CCO)c3cc4c(cc32)OCO4)cc(OC)c1OC (stereo unspecified),-2.88% (active)
3,N#Cc1c(-c2ccccc2)nc2c(c(-c3ccccc3)nn2-c2ccccc2)c1-c1ccc(O)cc1,51.5% (inactive)
4,CC(=O)[C@H]1CCC/C=C/[C@@H]2C[C@H](O)C[C@H]2[C@H](O)/C=C/C(=O)O1,8.17% (active)
5,O=C1/C=C/[C@@H](O)[C@@H]2C[C@@H](O)C[C@H]2/C=C/CCC[C@H](CCc2cccc3ccccc23)O1,6.06% (active)
6,CC(C)(C)[Si](C)(C)OC1[C@@H](O[Si](C)(C)C(C)(C)C)[C@@H](CNC(=O)NC(=O)CCl)O[C@H]1n1cnc2c(NC(=O)Nc3ccccc3)ncnc21 (stereo partly specified),-79.1% (active)
7,COc1cc(CC(=O)n2ncc3ccc(N)cc32)cc(OC)c1OC,65.3% (inactive)
8,Cc1cc2c(c(C)c1Cl)C(=O)/C(=C/c1ccc(O)c(O)c1)O2,106% (inactive)
9,O=C1C=CC(=O)N1c1cccc(Cl)c1,101% (inactive)
10,COC(=O)C(CC=O)C(=O)C(=O)Nc1cccc(C(F)(F)F)c1 (stereo unspecified),107% (inactive)
11,CN(CCN(C)c1ccc(C(=N)N)cc1)c1ccc(C(=N)N)cc1,90.5% (inactive)
12,O=C1/C=C/[C@@H](O)[C@@H]2C[C@@H](O)C[C@H]2/C=C/CCC[C@H](CCc2ccc3ncccc3c2)O1,5.74% (active)
13,C#Cc1cccc(NC(=O)Nc2cccc(NC(=O)CCl)c2)c1,-39.8% [8.25 µM] (active)
14,CCNc1nc2ccc(Nc3ccnc4cc(Cl)ccc34)cc2[nH]1,93.1% (inactive)
15,N#CC(C(=O)/C(=N/NC(=O)c1ccccc1O)C(C#N)c1ccccc1)c1ccccc1 (stereo unspecified),24.1% (inactive)
16,O=[N+]([O-])c1ccc(N=Nc2cc(S(=O)(=O)O)c3cccc(S(=O)(=O)O)c3c2O)cc1,86% (inactive)
17,C=CCn1c(-c2ccc(-c3nc4ccc(C)cc4[nH]3)cc2)n[nH]c1=S,98.1% (inactive)
18,O=C1Nc2ccccc2/C1=C\c1c(-c2ccccc2)nc2ccccn12,-42% (active)
19,COc1cc(/C=C\c2cc(OC)c(OC)c(OC)c2)cc(N)c1OC,1.87% (active)
